Molecules are shown by their SMILES. About 83,000 compounds went through this panel and 20% of them were active in at least one assay; those are over-represented in the sample as a whole.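 The test compound was applied at a single concentration to cells in 96-well plates for 48 hours, and percent growth was recorded.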 Values without a mark were called inactive. Calls of active or inactive are those of the source. The calls were made as follows: active = growth percent below 10; inactive = the rest.

The record followed here is PubChem BioAssay (NCI).

Some test systems named below: SR leukemia; RPMI-8226 leukemia; OVCAR-8 ovarian; OVCAR-5 ovarian; OVCAR-4 ovarian; SK-OV-3 ovarian; IGROV1 ovarian; OVCAR-3 ovarian; NCI/ADR-RES ovarian; HS 578T breast.
Experiment in all cases: NCI-60 one-dose screen, 48 h (100 = growth as untreated, 0 = no growth, -100 = all killed)
Common to all, as to details: 10 µM unless noted

Turning to `COc1ccc(CNCCN2C(=O)c3ccc4c5c(ccc(c35)C2=O)C(=O)N(CCNCc2ccc(OC)cc2)C4=O)cc1`, the growth with SR leukemia is -29.4% (active); in the experiment with RPMI-8226 leukemia, -35.2% (active); in the experiment on OVCAR-8 ovarian, -67.3% (active); in the experiment on OVCAR-5 ovarian, -72.7% (active); in the experiment with OVCAR-4 ovarian, -99.5% (active); in the experiment on SK-OV-3 ovarian, -68.1% (active). The values for the growth with IGROV1 ovarian, in the experiment with OVCAR-3 ovarian and in the experiment with NCI/ADR-RES ovarian were -58.4% (active), -95.5% (active) and -25.9% (active), respectively.

Turning to `Cc1c([N+](=O)[O-])cc(C(C)(C)C)cc1[N+](=O)[O-]`, the growth is 106% in the experiment with SR leukemia; 112% in the experiment on RPMI-8226 leukemia; 98.6% with OVCAR-8 ovarian; 91.1% in the experiment on OVCAR-5 ovarian; 115% with OVCAR-4 ovarian; 92.3% with SK-OV-3 ovarian. Also, the figures for the growth with OVCAR-3 ovarian, in the experiment on HS 578T breast and in the experiment with NCI/ADR-RES ovarian were 101%, 99.5% and 103%, respectively.

Consider `CS(=O)(=O)c1ccc(-c2cc3c(oc2=O)-c2ccccc2OC3O)cc1` (configuration not stated), for which the growth with SR leukemia is 103%; in the experiment on RPMI-8226 leukemia, 90.6%; with OVCAR-8 ovarian, 95.9%; with OVCAR-5 ovarian, 98.2%; in the experiment with OVCAR-4 ovarian, 94%; with SK-OV-3 ovarian, 92.8%. The growth in the experiment with OVCAR-3 ovarian is 88.2%; in the experiment on HS 578T breast, 88.5%; in the experiment on NCI/ADR-RES ovarian, 105%.

As to `CC(=O)N1N=C(c2cccc(Nc3ccncc3)c2)CC1c1ccccc1` (configuration not stated), the growth with SR leukemia was 58.3%; in the experiment with RPMI-8226 leukemia it was 76.2%; in the experiment with OVCAR-8 ovarian it was 88.9%; in the experiment with OVCAR-5 ovarian, 90.1%; in the experiment on OVCAR-4 ovarian, 89.7%; with SK-OV-3 ovarian, 84.2%. The growth in the experiment with OVCAR-3 ovarian is 91.7%; in the experiment with HS 578T breast, 83.4%; with NCI/ADR-RES ovarian, 91.9%.

Consider `Cc1[nH]c(C(=O)Nc2ccccc2OCc2cccc(C(=O)NCCN)c2)c(Cl)c1Cl`, for which the growth is -15.8% (active) with SR leukemia; 30.1% in the experiment on RPMI-8226 leukemia; 37.9% in the experiment on OVCAR-8 ovarian; 104% in the experiment with OVCAR-5 ovarian; 98.1% in the experiment with OVCAR-4 ovarian; 108% in the experiment on SK-OV-3 ovarian. For the same molecule, the growth in the experiment with OVCAR-3 ovarian was 76.4%; in the experiment on HS 578T breast, 92.6%; with NCI/ADR-RES ovarian, 94.3%.

Take `C=C1C(=O)O[C@H]2[C@H]1CC/C(CNC(=O)/C=C/c1ccccc1F)=C\CC[C@@]1(C)O[C@@H]21`: the growth was 8.95% (active) with SR leukemia; -2.96% (active) in the experiment on RPMI-8226 leukemia; 4.58% (active) in the experiment on OVCAR-8 ovarian; 27.7% in the experiment with OVCAR-5 ovarian; 9.27% (active) in the experiment with OVCAR-4 ovarian; 15% with IGROV1 ovarian. Moreover, the growth in the experiment with OVCAR-3 ovarian is -62.7% (active); in the experiment with HS 578T breast, 58.2%.

Take `CCOC(=O)C1CC(=O)c2cc(OC)c(OC)cc2C1` (configuration not stated): the growth was 89.6% in the experiment with SR leukemia; 82.3% in the experiment with RPMI-8226 leukemia; 103% in the experiment on OVCAR-8 ovarian; 101% in the experiment with OVCAR-5 ovarian; 96.8% in the experiment with OVCAR-4 ovarian; 106% in the experiment with SK-OV-3 ovarian. The growth in the experiment on OVCAR-3 ovarian is 110%; in the experiment on HS 578T breast, 112%; in the experiment on NCI/ADR-RES ovarian it was 98.5%.

On to `COc1ccc(Cc2nc3cc(OC)c(OC)cc3c(=O)[nH]2)cc1`, for which the growth in the experiment with SR leukemia was 36.1%; in the experiment on RPMI-8226 leukemia it was 52.6%; in the experiment with OVCAR-8 ovarian it was 73.5%; in the experiment on OVCAR-5 ovarian, 78.6%; with OVCAR-4 ovarian it was 105%; in the experiment on SK-OV-3 ovarian it was 148%. In addition, the growth in the experiment on OVCAR-3 ovarian is 78.9%; in the experiment with HS 578T breast, 77.5%; with NCI/ADR-RES ovarian, 74.8%.

As to `Cn1c(COC(=O)NCCN2CCOCC2)nc2c(N3CCOCC3)nc(-c3ccccc3)nc21`, the growth in the experiment with SR leukemia is -5.83% (active); in the experiment with RPMI-8226 leukemia, -26.2% (active); in the experiment on OVCAR-8 ovarian it was 7.67% (active); in the experiment on OVCAR-5 ovarian, -86.6% (active); in the experiment with OVCAR-4 ovarian it was -61.1% (active); in the experiment on SK-OV-3 ovarian, 77.7%. The results for the growth in the experiment on OVCAR-3 ovarian, with HS 578T breast and in the experiment with NCI/ADR-RES ovarian were -86.5% (active), -35% (active) and -12.7% (active), respectively.

`Cc1ccc(O)c(C(=O)O)c1`: the growth was 101% in the experiment with SR leukemia; 103% in the experiment with RPMI-8226 leukemia; 112% with OVCAR-8 ovarian; 108% with OVCAR-5 ovarian; 122% in the experiment on OVCAR-4 ovarian; 106% in the experiment on SK-OV-3 ovarian. The results for the growth in the experiment on OVCAR-3 ovarian, in the experiment with HS 578T breast and in the experiment on NCI/ADR-RES ovarian were 107%, 108% and 111%, respectively.

As to `CCCCCCOc1ccc(C(=N)N(CCCC)CCCC)c2ccccc12`, the growth in the experiment on SR leukemia is -46.9% (active); with RPMI-8226 leukemia, -41.2% (active); with OVCAR-8 ovarian, -74.6% (active); with OVCAR-5 ovarian it was -93.8% (active); with OVCAR-4 ovarian, -96.4% (active); with SK-OV-3 ovarian, -96.4% (active). Moreover, the growth in the experiment with OVCAR-3 ovarian was -94.2% (active); with HS 578T breast, -13.9% (active); in the experiment on NCI/ADR-RES ovarian, -95.3% (active).

For `COc1ccc(-c2nc3sccn3c2/C=C/C(=O)c2cc(OC)c(OC)c(OC)c2)cc1`, the growth in the experiment with SR leukemia was 55.4%; in the experiment on RPMI-8226 leukemia, -39.1% (active); in the experiment on OVCAR-8 ovarian, 49.9%; with OVCAR-5 ovarian, 103%; in the experiment on OVCAR-4 ovarian it was 54.7%; with SK-OV-3 ovarian, 68.5%. Besides, the growth in the experiment with OVCAR-3 ovarian was 53.7%; in the experiment on HS 578T breast it was 71.1%; in the experiment with NCI/ADR-RES ovarian it was 47.5%.

In the case of `O=S(=O)(O)c1cc(O)c2c(N=Nc3ccc(Nc4ccccc4)c4c(S(=O)(=O)O)cccc34)cc(S(=O)(=O)O)cc2c1`, the growth in the experiment on SR leukemia is 111%; with RPMI-8226 leukemia, 109%; in the experiment on OVCAR-8 ovarian it was 97%; in the experiment with OVCAR-5 ovarian it was 105%; in the experiment with OVCAR-4 ovarian, 113%; in the experiment with SK-OV-3 ovarian, 104%. In addition, the growth is 107% with OVCAR-3 ovarian, 101% in the experiment on HS 578T breast and 102% in the experiment with NCI/ADR-RES ovarian.

In the case of `CCCCCCNC(=O)Oc1ccc(/C(=C(/CC)Cc2ccccc2)c2ccc(OCCN(CC)CC)cc2)cc1`, the growth in the experiment on SR leukemia was -27.3% (active); with RPMI-8226 leukemia it was 26.8%; with OVCAR-8 ovarian it was 61.4%; in the experiment with OVCAR-5 ovarian, 83.2%; in the experiment on OVCAR-4 ovarian, 66.4%; in the experiment with IGROV1 ovarian, 76.6%. The growth was 72.4% in the experiment on OVCAR-3 ovarian, 69.7% in the experiment on HS 578T breast and 70.6% in the experiment on NCI/ADR-RES ovarian.

Turning to `COc1ccc2c(/C=C3/C(=O)NC(=S)NC3C)cc(=O)oc2c1` (configuration not stated), the growth with SR leukemia is 96.6%; in the experiment on RPMI-8226 leukemia, 117%; in the experiment on OVCAR-8 ovarian it was 91.6%; in the experiment with OVCAR-5 ovarian, 94.1%; with OVCAR-4 ovarian it was 100%; with SK-OV-3 ovarian it was 100%. Besides, the growth with OVCAR-3 ovarian is 101%; with HS 578T breast it was 100%; in the experiment with NCI/ADR-RES ovarian it was 99%.

On to `CCOC(=O)Oc1c(OC)cc(C(=O)O[C@@H]2C[C@@H]3CN4CCc5c([nH]c6cc(OC)ccc56)[C@H]4C[C@@H]3[C@H](C(=O)OC)[C@H]2OC)cc1OC`, for which the growth in the experiment with SR leukemia is -2.39% (active); in the experiment on RPMI-8226 leukemia, -5.39% (active); with OVCAR-8 ovarian, 75.9%; in the experiment with OVCAR-5 ovarian it was 90.5%; in the experiment with OVCAR-4 ovarian, 94.7%; with SK-OV-3 ovarian, 91.9%. Further, the growth is 38.5% in the experiment with OVCAR-3 ovarian, 72.1% in the experiment on HS 578T breast and 56.5% in the experiment on NCI/ADR-RES ovarian.

Consider `CCCCCCC/C=C/[C@H]1O[C@]2(O)C(=O)C=C3C[C@@H](O[C@@H]4O[C@H](CO)[C@@H](O)C(O)[C@@H]4O)C[C@@H]3[C@H]2C=C1C` (some centres not stated), for which the growth is -26.4% (active) in the experiment with SR leukemia; -23.6% (active) in the experiment on RPMI-8226 leukemia; -20.5% (active) in the experiment with OVCAR-8 ovarian; 12% in the experiment with OVCAR-5 ovarian; 29.6% in the experiment on OVCAR-4 ovarian; 57.6% in the experiment on SK-OV-3 ovarian. Further, the growth in the experiment with OVCAR-3 ovarian was -75.4% (active); with HS 578T breast, 29.1%; in the experiment with NCI/ADR-RES ovarian, -6.45% (active).

Regarding `COc1ccc(NC(=O)c2sc3nc(C)c(C(O)c4ccc(OC)cc4)cc3c2N)cc1` (configuration not stated), the growth is 4.21% (active) with SR leukemia; 39.8% with RPMI-8226 leukemia; 20.4% in the experiment with OVCAR-8 ovarian; 50.6% in the experiment on OVCAR-5 ovarian; 50.4% with OVCAR-4 ovarian; 38.5% in the experiment with SK-OV-3 ovarian. The growth in the experiment with OVCAR-3 ovarian is 16.7%; in the experiment with HS 578T breast, 20.1%; with NCI/ADR-RES ovarian it was 16.1%.

With `CC(=O)OCC(=O)C1(O)C(C)CC2C3C=C(C)C4=Cc5c(cnn5-c5ccccc5)CC4(C)C3C(O)CC21C` (configuration not stated), the growth is 2.76% (active) in the experiment on SR leukemia; -18.3% (active) in the experiment on RPMI-8226 leukemia; 44.9% in the experiment with OVCAR-8 ovarian; 25.3% with OVCAR-5 ovarian; 43.2% in the experiment on OVCAR-4 ovarian; 43.1% in the experiment on SK-OV-3 ovarian. Moreover, the growth in the experiment with OVCAR-3 ovarian is 11.5%; with NCI/ADR-RES ovarian, 35%.

As to `CN1CCN(c2ccc3nc(-c4cc(C(C)(C)C)c(O)c(C(C)(C)C)c4)[nH]c3c2)CC1`, the growth was -14.5% (active) with SR leukemia; -24.2% (active) in the experiment on RPMI-8226 leukemia; 94.1% in the experiment with OVCAR-8 ovarian; 91.6% in the experiment on OVCAR-5 ovarian; 75.9% in the experiment with OVCAR-4 ovarian; 83.9% with SK-OV-3 ovarian. Moreover, the growth in the experiment with HS 578T breast is 71.9%; in the experiment on NCI/ADR-RES ovarian, 86.8%.
